Data: PubChem BioAssay (Tox21)
Inconclusive results are not listed. Active and inactive are the calls of the source. Unless noted, calls come from the whole dose curve; as a rule, active = well fitted curve in the direction sought with a large enough effect in the repeat runs; inconclusive = weak or mixed curves; inactive = no such curve, though single readings can be large; an effect the other way counts as inactive or inconclusive. Non-standard residues stand in square brackets, D forms with d. Residues, ends and D or L forms follow the SMILES beside them. *: point of attachment. Sta = CC(C)C[C@H](N)[C@@H](O)CC(=O)O; Isovaleryl = CC(C)CC(=O)*

Experiments:
[1] = qHTS RealTime-Glo MT Cell Viability Assay in HEK293 cells - 8 hour (AID 1224887); note: top concentration of the series differs between compounds; nearly all actives have a fitted effect of over 50% in size
Outline: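 Tox21 screen in HEK293 using RealTime-Glo MT chemistry, with cells and reagent co-dispensed. Luminescence proportional to viable cell number was captured at intervals during 40 h compound exposure at 37 C.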

[2] = A CellTox Green Cytotoxicity Assay to monitor cytotoxicity in HEK293 cells - 16 hour (AID 1224888); note: nearly all actives have a fitted effect of over 35% in size
Outline: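 Seeding of HEK293 cells together with cytotoxicity dye preceded a 5 h incubation at 37 C/5% CO2. Test compounds in DMSO were then added and fluorescence monitored across 40 h.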

[3] = qHTS RealTime-Glo MT Cell Viability Assay in HepG2 cells - 0 hour (AID 1224889); note: nearly all actives have a fitted effect of over 50% in size; note: potency is the fitted concentration of half-maximal effect
Outline: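 Real-time, nonlytic viability: 600 HepG2 cells/well mixed with NanoLuc enzyme plus prosubstrate; 5 h settle, compound (DMSO) added by pintool; luminescence monitored over 40 h at 37 C.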

[4] = A CellTox Green Cytotoxicity Assay to monitor cytotoxicity in HepG2 cells - 8 hour (AID 1224890); note: nearly all actives have a fitted effect of over 45% in size
Outline: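 Nonlytic assay: viable cells exclude the dye, so fluorescence scales with cell death. HepG2 at 600 cells/well, compounds added after 5 h, signal read across 40 h.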

[5] = qHTS assay to identify small molecule antagonists of the estrogen receptor alpha (ER-alpha) signaling pathway using the BG1 cell line in the presence of 0.1 nM 17-beta-estradiol - cell viability counter screen (AID 1259241); note: nearly all actives have a fitted effect of over 40% in size
Outline: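 VM7Luc4E2 cells (endogenous full-length ER-alpha, 4xERE-luciferase), cultured 5 days in charcoal-stripped serum, exposed to compounds with 0.1 nM 17beta-estradiol (final) for 22 hr at 37C. Viability read in same wells as live-cell protease fluorescence after 30 min.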

[6] = qHTS assay to identify small molecule antagonists of the androgen receptor (AR) signaling pathway using the MDA cell line in the presence of 0.5 nM R1881 - cell viability counter screen (AID 1259242); note: nearly all actives have a fitted effect of over 45% in size
Outline: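 R1881 at 0.5 nM final stimulated MDA-kb2 cells during 16 hr compound treatment at 37C. Cytotoxicity read: CellTiter-Fluor fluorescence after 30 min.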

[7] = qHTS assay to identify small molecule HDAC inhibitors (AID 1259364); note: potency is the fitted concentration of half-maximal effect;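 note: wild-type HCT-116 cells with endogenous class I/II HDAC activity; nearly all actives have a fitted effect of over 45% in size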
Outline: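 Relative class I and II HDAC activity is taken from the luminogenic signal in HCT-116 cells, with compound exposure 2 hr and reagent development 30 min at room temperature.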

[8] = biological target: Estrogen receptor (Homo sapiens) (UniProt P03372); assay: qHTS assay to identify small molecule antagonists of the estrogen receptor alpha (ER-alpha) signaling pathway using the BG1 cell line in the presence of 0.1 nM 17-beta-estradiol (AID 1259244); note: nearly all actives have a fitted effect of over 50% in size
Estrogen receptor (Homo sapiens), sequence (P03372 whole entry, looked up): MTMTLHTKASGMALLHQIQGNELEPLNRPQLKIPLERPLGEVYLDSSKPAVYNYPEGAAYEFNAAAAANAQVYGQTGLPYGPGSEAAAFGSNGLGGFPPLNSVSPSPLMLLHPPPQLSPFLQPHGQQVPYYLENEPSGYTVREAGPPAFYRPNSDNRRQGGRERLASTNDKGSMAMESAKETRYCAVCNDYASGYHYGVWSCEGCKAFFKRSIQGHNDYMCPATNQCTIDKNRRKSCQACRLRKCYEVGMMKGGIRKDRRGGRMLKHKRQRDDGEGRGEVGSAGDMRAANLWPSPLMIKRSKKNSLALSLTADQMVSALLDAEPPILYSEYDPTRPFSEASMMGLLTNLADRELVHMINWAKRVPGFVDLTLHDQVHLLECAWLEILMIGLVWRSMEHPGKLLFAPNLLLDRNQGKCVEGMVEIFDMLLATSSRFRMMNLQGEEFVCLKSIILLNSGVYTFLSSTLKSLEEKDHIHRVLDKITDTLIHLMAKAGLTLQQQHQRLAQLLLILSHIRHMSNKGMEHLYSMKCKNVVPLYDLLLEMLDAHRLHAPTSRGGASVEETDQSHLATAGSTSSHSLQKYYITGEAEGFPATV
Outline: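 VM7Luc4E2; 4xERE-luciferase; 0.1 nM E2 final; 22 h co-incubation, 37C; ONE-Glo luminescence after 30 min at room temperature.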

[9] = qHTS assay to identify small molecule phospholipidosis (PLD) inducers (AID 1259344; active = well fitted curve in the direction sought with a large enough effect; an effect the other way counts as inactive or inconclusive)
Outline: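 HepG2 cells on collagen I, attached 4 h at 37 C, were co-treated with compound and LipidTOX Red dye for 24 h at 37 C, then fixed with paraformaldehyde plus Hoechst 33342 and imaged by high-content microscopy for phospholipid accumulation.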

[10] = biological target: Androgen receptor (Homo sapiens) (UniProt P10275); assay: qHTS assay to identify small molecule antagonists of the androgen receptor (AR) signaling pathway using the MDA cell line in the presence of 0.5 nM R1881 (AID 1259243); note: nearly all actives have a fitted effect of over 50% in size; note: potency is the fitted concentration of half-maximal effect
Androgen receptor (Homo sapiens), sequence (P10275 whole entry, looked up): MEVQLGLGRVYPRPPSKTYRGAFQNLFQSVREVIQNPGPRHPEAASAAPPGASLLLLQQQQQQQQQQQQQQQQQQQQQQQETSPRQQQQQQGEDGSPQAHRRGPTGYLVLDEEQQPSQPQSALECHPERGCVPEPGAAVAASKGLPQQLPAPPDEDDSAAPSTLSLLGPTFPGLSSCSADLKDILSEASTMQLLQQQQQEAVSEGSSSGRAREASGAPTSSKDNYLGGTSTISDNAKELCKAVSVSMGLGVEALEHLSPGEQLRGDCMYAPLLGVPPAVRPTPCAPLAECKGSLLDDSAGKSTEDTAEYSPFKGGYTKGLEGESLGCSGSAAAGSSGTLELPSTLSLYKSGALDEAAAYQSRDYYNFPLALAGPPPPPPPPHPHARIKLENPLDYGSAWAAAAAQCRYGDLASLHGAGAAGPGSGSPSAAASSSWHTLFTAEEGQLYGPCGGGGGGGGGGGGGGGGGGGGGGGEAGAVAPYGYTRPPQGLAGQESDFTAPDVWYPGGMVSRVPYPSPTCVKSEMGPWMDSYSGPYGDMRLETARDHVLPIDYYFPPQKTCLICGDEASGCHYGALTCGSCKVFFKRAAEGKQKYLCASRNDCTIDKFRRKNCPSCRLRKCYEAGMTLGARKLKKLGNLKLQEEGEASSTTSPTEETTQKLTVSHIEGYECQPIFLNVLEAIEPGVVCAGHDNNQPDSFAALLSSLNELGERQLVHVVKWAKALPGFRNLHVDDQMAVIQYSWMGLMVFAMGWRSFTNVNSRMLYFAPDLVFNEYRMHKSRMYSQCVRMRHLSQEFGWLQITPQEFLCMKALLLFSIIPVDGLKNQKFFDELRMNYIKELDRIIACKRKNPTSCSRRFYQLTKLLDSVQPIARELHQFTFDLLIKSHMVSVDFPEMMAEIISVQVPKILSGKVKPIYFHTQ
Outline: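 We exposed MDA-kb2 cells to compounds under 0.5 nM R1881 stimulation for 16 hr at 37C and quantified MMTV-driven luciferase by luminescence.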

Measured: Potency

Cc1ccc2ccccc2n1
inactive: [1] | [2] | [3] | [4] | [5] | [6] | [7]

Clc1cc(Cl)c(Cl)c(Cl)c1Cl
inactive: [1] | [2] | [3] | [4] | [6] | [8]

CCCOc1ccc(C(=O)OCCN(CC)CC)cc1N
inactive: [1] | [2] | [3] | [4] | [6] | [9] | [7]

Cc1ccc(N)nc1
inactive: [1] | [2] | [3] | [5] | [6] | [10] | [8] | [7]

CC(C)OCCO
inactive: [1] | [2] | [3] | [4] | [5] | [6] | [7]

CCCCCCCOC(C)=O
inactive: [1] | [2] | [3] | [4] | [6] | [8] | [7]

CCCCN1C(=O)c2ccccc2C1=O
inactive: [1] | [2] | [3] | [4] | [6] | [8] | [7]

OCCC(F)(F)C(F)(F)C(F)(F)C(F)(F)C(F)(F)C(F)(F)F
inactive: [1] | [2] | [3] | [5] | [6] | [8] | [7]

COc1cc(C(=O)NC2CCCNC2)cc(OC)c1OC (configuration not stated)
inactive: [1] | [2] | [4] | [6] | [9] | [7]

CC(=O)O[C@@H]1CC2C3CCc4cc(OC(=O)c5ccccc5)ccc4C3CCC2(C)[C@H]1OC(C)=O (some centres not stated)
active: [10] 10.6 µM
inactive: [1] | [2] | [3] | [6] | [8] | [7]

Cc1cc(C)c(N)c(Cl)c1
inactive: [1] | [2] | [3] | [5] | [6] | [8] | [7]

CN(C)c1ccncc1
inactive: [1] | [2] | [3] | [5] | [6] | [8] | [7]

CC(C)OC(=O)C(C(=O)OC(C)C)=C1SC=CS1
inactive: [2] | [3] | [4] | [5] | [6] | [10] | [9] | [7]

CCC(=O)OCCOc1ccccc1
inactive: [1] | [2] | [3] | [5] | [6] | [8]

O=C1c2ccccc2C(=O)N1CO
inactive: [2] | [3] | [4] | [5] | [6] | [10] | [8] | [7]

CCCCCCCCCCCBr
inactive: [1] | [2] | [3] | [5] | [6] | [8] | [7]

COc1cc2nc(N3CCN(C(=O)C4CCCO4)CC3)nc(N)c2cc1OC (configuration not stated)
inactive: [1] | [2] | [3] | [5] | [6] | [8] | [9]
active: [7] 3.35 µM

CC(C)(O)CCCC1=CCC(C=O)CC1 (configuration not stated)
inactive: [1] | [2] | [3] | [5] | [6] | [8] | [7]

CCCCS
inactive: [1] | [3] | [4] | [5] | [6] | [8] | [7]

CC(C)CC(=O)N[C@H](C(=O)N[C@H](C(=O)N[C@@H](CC(C)C)[C@@H](O)CC(=O)N[C@@H](C)C(=O)N[C@@H](CC(C)C)[C@@H](O)CC(=O)O)C(C)C)C(C)C (Isovaleryl-VV[Sta]A[Sta]-OH)
inactive: [1] | [2] | [3] | [5] | [6] | [9] | [7]

Nc1cc(S(=O)(=O)O)ccc1O
inactive: [2] | [3] | [4] | [5] | [6] | [10] | [8] | [7]

C[C@]12C=CC(=O)C=C1[C@@H](F)C[C@@H]1[C@@H]2[C@@H](O)C[C@@]2(C)[C@H]1CC[C@]2(O)C(=O)CO
inactive: [1] | [2] | [5] | [6] | [8] | [9] | [7]
active: [3] 10.7 µM

CCNC(=O)C(C)OC(=O)Nc1ccccc1 (configuration not stated)
inactive: [1] | [2] | [3] | [6] | [8] | [7]

CC(=O)OC/C=C(/C)CCC=C(C)C
inactive: [1] | [2] | [3] | [6] | [8]

CCOC(=O)CC
inactive: [1] | [2] | [3] | [5] | [6] | [8] | [7]

N#CC1(N)CCCCC1
inactive: [1] | [2] | [3] | [5] | [6] | [8]

CC(C)=CCC/C(C)=C\C#N
inactive: [1] | [2] | [3] | [6] | [8] | [7]
